We go through 25 molecules from ChEMBL document CHEMBL5606458, “ASAP - ZIKV NS2B-NS3 protease fluorescence single point” (2024).

This experiment has as its target Nonstructural protein 3 (Zika virus) (UniProt A0A024AXB9).
Where [1] appears, read: PRVABC59, Concentration 50.0 uM, Number of replicates 1.0.

The structures appear in SMILES notation. Among all 2,700 compounds or so, about 160 (5.9%) showed an effect of 50% or more. This is one part of a sample in which strong results are shown more often than they occur.

Sequence of Nonstructural protein 3 (Zika virus) (A0A024AXB9 as listed by the source): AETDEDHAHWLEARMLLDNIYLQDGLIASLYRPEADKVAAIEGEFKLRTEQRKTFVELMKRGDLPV

As to `NCc1cccc(NC(=O)C2CN(C(=O)OCc3ccccc3)C2)c1`, the inhibition came out at 1.12% (PRVABC59, Concentration 49.5 uM, Number of replicates 2.0, Standard deviation 0.7047125451631892 %); 3.88% (PRVABC59, Concentration 99.01 uM, Number of replicates 2.0, Standard deviation 1.0691153353532887 %); 10.1% (PRVABC59, Concentration 198.0 uM, Number of replicates 2.0, Standard deviation 0.2800776094724739 %).

Consider `O=Cc1ccc(N2CCC(C(=O)NCCNC(=O)c3ccccc3Cl)CC2)cc1`, for which the inhibition under setting [1] was 20.1%.

On to `CC(=O)N[C@@H](Cc1ccc(CN)cc1)C(=O)Nc1cccc2c(CO)cc(C)nc12`, for which the inhibition turned out to be 62.5% (PRVABC59, Concentration 49.95 uM, Number of replicates 2.0, Standard deviation 1.5120886598590335 %) and 95.8% (PRVABC59, Concentration 99.9 uM, Number of replicates 2.0, Standard deviation 0.31634008358167093 %).

Regarding `CC(=O)N[C@@H](CCCCN)C(=O)Nc1cccc2c(CO)cc(C)nc12`, the inhibition came to 70.2% (PRVABC59, Concentration 49.95 uM, Number of replicates 2.0, Standard deviation 2.062511665720634 %) and 93.5% (PRVABC59, Concentration 99.9 uM, Number of replicates 2.0, Standard deviation 0.26572610179233236 %).

For `CC(=O)N[C@@H](CCCN)C(=O)Nc1ccccc1Cc1cccc2c(CO)cc(C)nc12`, the inhibition is, setting by setting: (PRVABC59, Concentration 49.95 uM, Number of replicates 2.0, Standard deviation 1.2164295290794762 %) 11.2%; (PRVABC59, Concentration 99.9 uM, Number of replicates 2.0, Standard deviation 0.5089666913167087 %) 30.6%.

As to `CC(=O)N[C@@H](CCCN)C(=O)Nc1cccc2c(CO)cc(C)nc12`, the inhibition is, setting by setting: (PRVABC59, Concentration 49.95 uM, Number of replicates 2.0, Standard deviation 2.340889239911572 %) 9.01%; (PRVABC59, Concentration 99.9 uM, Number of replicates 2.0, Standard deviation 2.049858170273299 %) 41.2%.

Regarding `Cc1cc(CO)c2cccc(C[C@H](NC(=O)Cc3cccc(CN)c3)C(=O)O)c2n1`, the inhibition (PRVABC59, Concentration 49.95 uM, Number of replicates 2.0, Standard deviation 1.661005908968333 %) was -1.72% and the inhibition (PRVABC59, Concentration 99.9 uM, Number of replicates 2.0, Standard deviation 1.2746087015891263 %) amounted to 6.96%.

As for `CC(=O)N[C@@H](CCCCN)C(=O)Nc1ccccc1Cc1cccc2c(CO)cc(C)nc12`, the inhibition is -3.65% (PRVABC59, Concentration 49.95 uM, Number of replicates 2.0, Standard deviation 1.4556435772845158 %) and 11.6% (PRVABC59, Concentration 99.9 uM, Number of replicates 2.0, Standard deviation 0.5191459981690598 %).

As for `Cn1cc(CNC(=O)c2ccccc2[C@@H]2CCCNC2)cn1`, the inhibition by setting is: (PRVABC59, Concentration 49.5 uM, Number of replicates 2.0, Standard deviation 1.3820269413959925 %) -1.82%; (PRVABC59, Concentration 99.01 uM, Number of replicates 2.0, Standard deviation 1.129463511127855 %) -0.227%; (PRVABC59, Concentration 198.0 uM, Number of replicates 2.0, Standard deviation 0.6425212666298173 %) 0.6%.

`O=Cc1ccc(N2CCC(C(=O)NCCc3cc(F)cc(F)c3)CC2)cc1`: under setting [1], the inhibition amounted to 19.3%.

For the molecule `N#Cc1cccc(NC(=O)c2cccc(OCc3c(Cl)cccc3Cl)c2)c1`, the inhibition (PRVABC59, Concentration 49.5 uM, Number of replicates 2.0, Standard deviation 1.7651619405536074 %) amounted to 6.21%; the inhibition (PRVABC59, Concentration 99.01 uM, Number of replicates 2.0, Standard deviation 1.834624667346594 %) came out at 10%; the inhibition (PRVABC59, Concentration 198.0 uM, Number of replicates 2.0, Standard deviation 2.6293560952864428 %) came to 8.42%.

Consider `O=C(NCc1ccccc1Oc1ccccc1)c1cc(Cl)ccc1NS(=O)(=O)c1ccc(Oc2ccccc2Cl)cc1`, for which, for the setting “PRVABC59, Concentration 15.0 uM, Number of replicates 1.0”, the inhibition came to 15.7%.

Take `O=Cc1ccc(N2CCC(C(=O)NCCN3C(=O)CSC3=O)CC2)cc1`: the inhibition under setting [1] stood at 24.5%.

On to `Cc1cc(CO)c2cccc(NC(=O)CC3CCNCC3)c2n1`, for which the inhibition is, setting by setting: (PRVABC59, Concentration 49.95 uM, Number of replicates 2.0, Standard deviation 2.2586421938534733 %) 41.5%; (PRVABC59, Concentration 99.9 uM, Number of replicates 2.0, Standard deviation 1.48045087514324 %) 81%.

`Cc1cc(CO)c2cccc(Cc3cccc(NC(=O)C[C@H]4CCCN4)c3)c2n1`: the inhibition (PRVABC59, Concentration 49.95 uM, Number of replicates 2.0, Standard deviation 0.1706171862678608 %) was -9.82%.

As for `Cc1cc(CO)c2cccc(Cc3ccccc3NC(=O)Cc3c(C)c4c(=O)[nH]n(C)c4[nH]c3=O)c2n1`, the inhibition was 19.5% (PRVABC59, Concentration 49.95 uM, Number of replicates 2.0, Standard deviation 2.3870518401485845 %) and 39.4% (PRVABC59, Concentration 99.9 uM, Number of replicates 2.0, Standard deviation 1.6185118125725577 %).

On to `Cc1cc(CO)c2cccc(Cc3ccccc3NC(=O)CCC3CCNCC3)c2n1`, for which the inhibition was 4.96% (PRVABC59, Concentration 49.95 uM, Number of replicates 2.0, Standard deviation 0.020358613704702253 %) and 26.8% (PRVABC59, Concentration 99.9 uM, Number of replicates 2.0, Standard deviation 1.9188023762412802 %).

As to `Cc1cc(CO)c2cccc(NCC3CCNCC3)c2n1`, for the setting “PRVABC59, Concentration 99.9 uM, Number of replicates 2.0, Standard deviation 2.951218090372617 %”, the inhibition is -5.37%.

On to `Cc1cc(CO)c2cccc(Cc3cccc(NC(=O)CNC4CC4)c3)c2n1`, for which the inhibition reads like this: (PRVABC59, Concentration 49.95 uM, Number of replicates 2.0, Standard deviation 2.20382385319093 %) -2.08%; (PRVABC59, Concentration 99.9 uM, Number of replicates 2.0, Standard deviation 2.3107066172874657 %) 1.16%.

On to `Cc1cc(CO)c2cccc(Cc3cccc(NC(=O)CCC4CCNCC4)c3)c2n1`, for which the inhibition was 70.2% (PRVABC59, Concentration 49.95 uM, Number of replicates 2.0, Standard deviation 0.07125447361688171 %) and 94.6% (PRVABC59, Concentration 99.9 uM, Number of replicates 2.0, Standard deviation 0.2799306012648679 %).

For `Cc1cc(CO)c2cccc(NC(=O)CC3CNC3)c2n1`, the inhibition by setting is: (PRVABC59, Concentration 49.95 uM, Number of replicates 2.0, Standard deviation 1.5957700474656553 %) -6.72%; (PRVABC59, Concentration 99.9 uM, Number of replicates 2.0, Standard deviation 1.1039918524960535 %) -6.98%.

For `Cc1cc(CO)c2cccc(NC(=O)C[C@H]3CCCN3)c2n1`, the inhibition amounted to 3.54% (PRVABC59, Concentration 49.95 uM, Number of replicates 2.0, Standard deviation 2.649580260544395 %) and 13.9% (PRVABC59, Concentration 99.9 uM, Number of replicates 2.0, Standard deviation 2.639543831508496 %).

Regarding `Cc1cc(CO)c2cccc(NC(=O)Cc3c(C)c4c(=O)[nH]n(C)c4[nH]c3=O)c2n1`, the inhibition by setting is: (PRVABC59, Concentration 49.95 uM, Number of replicates 2.0, Standard deviation 0.16559867672197162 %) 15%; (PRVABC59, Concentration 99.9 uM, Number of replicates 2.0, Standard deviation 1.570678848435362 %) 29.8%.

For the molecule `Cc1cc(CO)c2cccc(Cc3cccc(NC(=O)Cc4c(C)c5c(=O)[nH]n(C)c5[nH]c4=O)c3)c2n1`, the inhibition (PRVABC59, Concentration 49.95 uM, Number of replicates 2.0, Standard deviation 0.9685022100006885 %) is 29.7% and the inhibition (PRVABC59, Concentration 99.9 uM, Number of replicates 2.0, Standard deviation 0.32116033435216484 %) was determined as 54.1%.

Take `Cc1cc(CO)c2cccc(NC(=O)CCC3CCNCC3)c2n1`: the inhibition reads like this: (PRVABC59, Concentration 49.95 uM, Number of replicates 2.0, Standard deviation 0.05519955890732387 %) 98.6%; (PRVABC59, Concentration 99.9 uM, Number of replicates 2.0, Standard deviation 0.045159842417240824 %) 96.7%.

In general, inhibition refers to the drop in the measured response relative to a control, in per cent.
